Assay results: PubChem BioAssay AID1347426 (Functional Genomics Laboratory (NCATS/FGL), 2020)
The whole screen tested about 31,000 sequences, of which about 1,400 (4.5%) were called active. Only a selection was taken, and actives are over-represented in it overall. Unmarked numbers belong to inactive results.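 Rule for the calls: active = median seed-adjusted z-score above 1 or below -1; inactive = the rest.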

Assay: Novel Modifiers of Survival Motor Neuron (SMN) Protein: Gene Identification via Genome-wide siRNA Screen;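 note: luminescence tracks full-length SMN protein made from the SMN2 reporter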
Conditions: HEK293T SMN2-luciferase reporter, siRNA knockdown, 72 h; actives lie on both sides
Description: Spinal muscular atrophy (SMA) is the most common neuromuscular autosomal recessive disorder and one of the leading genetic causes of infant death. SMA results from mutations inducing loss of function or deletion in the survival of motor neuron-1 gene (SMN1), leading to deficiency of the survival motor neuron (SMN) protein. Although a second nearly identical gene, SMN2, is retained in humans, its expression primarily produces an aberrantly spliced isoform that is largely unstable and quickly degraded. We performed a genome-wide RNAi screen using a cell-based reporter assay to identify genes and pathways that modulate SMN protein stability. The screen identified over 200 genes that led to the greatest increase or decrease in luciferase expression.
Using HEK293T cells stably expressing a luciferase reporter that combines the promoter and splicing based cassettes in tandem with the major portion of the native SMN2 cDNA with luciferase, we performed a genome-wide RNAi screen to identify modulators of SMN protein levels. Luciferase is expressed when full-length SMN protein is generated with luminescence signal proportional to SMN protein levels. Our luciferase-based reporter assay was used to screen Ambion Silencer Select Human Druggable Genome siRNA library (10418 genes, 3 unique siRNAs per gene) using lipid-based reverse transfection.
Briefly, 1 pmol of each siRNA was spotted to a well of a 384-well plate (Corning, Corning, NY) and 20 microL of serum-free DMEM containing […] of Lipofectamine RNAiMax (Life Technologies, Carlsbad, CA) was then added to each well. Transfected cells were maintained at 37 degrees C in 5% CO2 for 72 hours, 20 microL of ONE-Glo Reagent (Promega) was added to wells for luciferase quantification. Raw luminescence reads were normalized to Ambion(R) Silencer(R) Negative Control #2 siRNA, then log10 transformed. A robust statistical measure of median absolute deviation (MAD) to standardize siRNA activities from each screen. Common Seed Analysis was used to help prioritize clean hits as opposed to those appearing to arise from seed based off-target effects. Candidate modulators were defined as the genes having a MAD score greater than 1.0 or less than -1.0.

Row | Sequence | median seed-adjusted z-score
1 | GAAAUUGCCUAUUACUCUUTT against SLC19A2 | -0.679
2 | GCUGAAAUCAAAAAGCGGATT against RAB1B | 1.55 (active)
3 | AGAAGAUCGGAAUUCUUUATT against RGPD5 | -0.0931
4 | GCAAAACACCAGAACGAGATT against TESSP2 | 0.419
5 | GCAGUUUCUUAACCACGUUTT against IFI16 | -0.0178
6 | GGGAGGUAGUAAUCCUACATT against PPP1R12B | 0.416
7 | CGGUUAGAUUUGGACAGUATT against ARHGAP9 | 0
8 | CAUCCUCAUUUGAAACCGUTT against CREBL1 | -0.348
9 | CGACCAUCAUGGAAAACAUTT against ABCB8 | -0.558
10 | ACAAAAUUGCUACAUCAAATT against ECHDC1 | 0.554
11 | GCACCUAUGAGGAAAAUGATT against LAMB2 | 1.12 (active)
12 | CGGGCUCCGUAGUCACAUUTT against NAALADL1 | -0.0444
13 | CGGCUAGAAGAGGAACAGATT against LSG1 | 1.31 (active)
14 | GCAUGACCCUCGUCACAUATT against THBS1 | -0.847
15 | GGAAUAGAACAAUUGAAAATT against ZDHHC3 | 0.229
16 | GGACUGGGAUGAUACACCUTT against SBF2 | 0.569
17 | GCAUUUCGCCUGACCAUUATT against SENP1 | 0.625
18 | GAACCAACUCGGAUAUUGUTT against MEF2A | -0.0658
19 | CACAGAUCAUUAUCUAAAUTT against LONP2 | 1.52 (active)
20 | GAUCGACUGCUAGAGAGUATT against DCLK1 | 0.193
21 | GCAGAGCGGGUUAAAAUGATT against DNAJC2 | -0.0357
22 | CAAAGACAAGGUCCCAUUUTT against IFI35 | 0.105
23 | GGAUCUAAUCUUAGAUGUATT against POLR2H | -2.74 (active)

Row | Sequence | median seed-adjusted z-score
24 | CCGUCUACGUGACCAUUGATT against ABCC1 | 0
25 | CCAAGUUAUUGCUAUCAGATT against PPCS | 0
26 | GUUGAGCCCUUGUAUAUUATT against UBE2C | 0
27 | CUAAUAACAGGGUACAGUATT against ZNF238 | -0.491
28 | CCAGGACAUUCGAAAGCGATT against TRAF4 | -1.16 (active)
29 | GCUGCUCUGUUGAUGCUUATT against POMT1 | 0.327
30 | CUAGUUUAAUAAAGAUUCATT against APOE | 0.0321
31 | CCGUUGUUGUAAGAAGAAATT against MICA | -0.0635
32 | CAAGAACGUGUACAAGUUUTT against RPN2 | -0.217
33 | GAGUCUGAAGGAUACUAUUTT against PGAM1 | -0.234
34 | CCUCAUUGAUCAUCACCGATT against ZNF567 | -0.114
35 | GGCUAUCAUCUACACCCGATT against UGCG | 0.492
36 | GCAGGACCUUUUAGCAUCUTT against LYL1 | -0.118
37 | GGACAUUUGCAUACUCCUATT against PPP1R14D | 0
38 | GCAGUUGGAGAGAUAAUAATT against VRK1 | -0.148
39 | GGAAGAUCCUCUACCAGAATT against LATS2 | -0.245
40 | GAAUGUGCUAUGAAGCUUUTT against SPRR1B | -0.721
41 | GCAGAUCACAUGAAGAGAATT against DHX38 | -0.723
42 | CAUCAUCCAUGGUAGCUUUTT against DUOX1 | -1.09 (active)
43 | AAAUCCCUUUGACACCUUUTT against DNAJB1 | 0.466
44 | GUGCGAUUCUGGAUGACAATT against EVI1 | 0
45 | GGAUGAUAUUAACAGGUCATT against USP8 | 0.743
46 | ACAGAAUAAUGUACAAGAATT against POLR2K | -3.72 (active)

Row | Sequence | median seed-adjusted z-score
47 | GAAAAUCACCAAAACAUACTT against WHSC1 | 1.17 (active)
48 | CAUGUACUAUUUUCAGUAUTT against SETD8 | -1.52 (active)
49 | GCGAAAACAUGGAUGUUCUTT against HERC2 | 0.98
50 | AGACCUCCUACGACAUUAATT against BOC | -0.0192
51 | GGUUCACGGUUCAAAAUCATT against SLC25A24 | -0.0384
52 | CCAACUGUGUGGCAGAACGTT against FKBP9L | 0.666
53 | GAAUGCUCCUUUACCAGAATT against GRB10 | -0.0341
54 | GCUGCUCCCGGAAAUGCAATT against ISOC2 | -0.599
55 | CGAAUCUCAUGUUCAGGAATT against LPA | -0.321
56 | CGAAGCUAGUGGAACAGUATT against SF3A1 | -1.09 (active)
57 | GUGACCUUGUCAUUCCGUATT against RGS5 | 0
58 | GAAUUGCUCCUAAUGUCAATT against MYB | 0.307
59 | GCUCCAAUGUCUACAGAAATT against MRGPRE | -0.65
60 | GGUUUGGGAUGGGAAUUGATT against SUPT16H | 1.2 (active)
61 | GCUUUGUGAACGACAAUUATT against RABGGTB | -0.856
62 | GGGAAGAACAGAAUACUGATT against ZNF563 | 0.00283
63 | GGACGGAAAACAGUCUUAATT against OAS2 | 0.0758
64 | ACUUUGCCUUCAAGCUCUATT against SERPINA13 | -0.403
65 | GAUGACUUUUGAUAGUGAATT against ODC1 | -1.64 (active)
66 | CAACCAACAUUUACAUAUUTT against OPRK1 | -1.08 (active)
67 | GACCCAUACAGAAAGUAGATT against SSR1 | -0.434
68 | GCGUGAAUGAGGUGGAUUATT against ETNK2 | -0.74
69 | AACCUAUAAUGAGGAUGUATT against ZNRF2 | 0
